Measurements published in PubChem BioAssay AID624405 (Broad Institute, 2012).
Among all 1,900 compounds or so, about 250 (13%) were called active. Roughly 4% stayed inconclusive and do not appear here.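 How the source made its calls: active means fitted curve reaches 40% rescue activity at or below the top valid dose, in every test run; inconclusive means test runs disagree, some active and some inactive; inactive means every run misses the threshold or moves the wrong way.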 A selection follows. A call without a number means that no potency is given here. Potency and affinity values are given separately.

Assay: rescue of simvastatin-induced ATP loss – cell-based, C2C12 myotubes, ATP luminescence, cherry pick, dose response (AID 624405);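 further: myotubes are challenged with simvastatin at 10 µM to lower ATP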
Conditions: 48 h, scaled: DMSO wells 0, geranylgeraniol wells 100; series mostly up to 19.5 µM

With `C[C@@H]1CN([C@@H](C)CO)C(=O)c2cc(C3=CCCCC3)cnc2O[C@@H]1CN(C)C(=O)C1CCOCC1` as the compound, how does the outcome read?
Its outcome is “inactive”.

Which outcome does the source give for `O=C(COC(=O)CNC(=O)c1ccc(Br)o1)Nc1ccc2c(c1)OCCO2` here?
Its outcome is “inactive”.

For `COc1ccc(C(=O)N2CCc3cc(OC)c(OC)cc3C2)cc1OC`, which outcome is on record?
The outcome was “inactive”.

For `COc1ccc(C(=O)N2CCN(C(=O)c3cc(OC)c(OC)c(OC)c3)CC2)cc1`, which outcome is on record?
The outcome was “inactive”.

For `N#Cc1cc2c(nc1SCC(=O)N1CCCCC1)CCCCC2`, which outcome is on record?
The outcome was “inactive”.

With `CC(C)(C)C(=O)Nc1ccccc1N1CCN(C(=O)c2ccc(Cl)cc2)CC1` as the compound, how does the outcome read?
Its outcome is “inactive”.

Which outcome does the source give for `C[C@@H]1CN([C@H](C)CO)C(=O)c2cc(NC(=O)C3CCCCC3)ccc2O[C@H]1CN(C)Cc1ccc(Cl)c(Cl)c1` here?
The outcome was “inactive”.

With `C[C@H](CO)N1C[C@H](C)[C@@H](CN(C)Cc2ccc(Cl)c(Cl)c2)Oc2ccc(NC(=O)c3ccncc3)cc2CC1=O` as the compound, how does the outcome read?
The outcome was “inactive”.

With `C[C@H](CO)N1C[C@H](C)[C@@H](CN(C)Cc2ccc(Cl)c(Cl)c2)Oc2ccc(NC(=O)NC3CCCCC3)cc2CC1=O` as the compound, how does the outcome read?
Its outcome is “inactive”.

Which outcome does the source give for `C[C@@H]1CN([C@H](C)CO)C(=O)Cc2cc(NC(=O)Cc3cn(C)c4ccccc34)ccc2O[C@@H]1CN(C)Cc1ccc(Cl)c(Cl)c1` here?
Its outcome is “inactive”.

Which outcome does the source give for `C[C@H]1CN([C@@H](C)CO)C(=O)Cc2cc(NC(=O)Cc3cn(C)c4ccccc34)ccc2O[C@@H]1CN(C)Cc1ccc(Cl)c(Cl)c1` here?
The outcome was “inactive”.

With `C[C@@H]1CN([C@H](C)CO)C(=O)Cc2cc(NC(=O)Nc3ccc(F)cc3)ccc2O[C@H]1CN(C)Cc1ccc(Cl)c(Cl)c1` as the compound, how does the outcome read?
Its outcome is “inactive”.

With `C[C@@H]1CN([C@@H](C)CO)C(=O)Cc2cc(NC(=O)C3CCCCC3)ccc2O[C@H]1CN(C)Cc1ccc(-c2ccccc2)cc1` as the compound, how does the outcome read?
The outcome was “inactive”.

Which outcome does the source give for `C[C@@H]1CN([C@@H](C)CO)C(=O)c2cc(NC(=O)C3CCCCC3)ccc2O[C@@H]1CN(C)Cc1ccc(Cl)c(Cl)c1` here?
The outcome was “inactive”.

For `COc1ccc(S(=O)(=O)Nc2ccc3c(c2)C(=O)N([C@@H](C)CO)C[C@H](C)[C@@H](CN(C)S(=O)(=O)c2ccc(F)cc2)OCCCC[C@@H](C)O3)cc1`, which outcome is on record?
Its outcome is “inactive”.

For `C[C@@H]1CCCCO[C@H](CN(C)C(=O)Nc2cccc3ccccc23)[C@H](C)CN([C@@H](C)CO)C(=O)c2cc(NC(=O)Nc3ccc4c(c3)OCO4)ccc2O1`, which outcome is on record?
The outcome was “inactive”.

For `COc1cccc(S(=O)(=O)N(C)C[C@@H]2Oc3ncc(C#CCC(C)C)cc3C(=O)N([C@@H](C)CO)C[C@H]2C)c1`, which outcome is on record?
Its outcome is “inactive”.

For `CC(=O)Nc1cc(-c2nn(C)c(=O)c3ccccc23)ccc1N1CCOCC1`, which outcome is on record?
Its outcome is “inactive”.

For `C[C@@H]1CCCCO[C@H](CN(C)C(=O)C2CCCCC2)[C@H](C)CN([C@H](C)CO)C(=O)c2cc(NS(=O)(=O)c3ccccc3)ccc2O1`, which outcome is on record?
The outcome was “inactive”.

With `COc1ccc(CC(=O)Nc2ccc(-c3cn4ccccc4n3)cc2)cc1` as the compound, how does the outcome read?
The outcome was “inactive”.

For `C[C@@H]1CN([C@@H](C)CO)C(=O)Cc2cc(NC(=O)C3CC3)ccc2O[C@H]1CN(C)Cc1ccc(Oc2ccccc2)cc1`, which outcome is on record?
Its outcome is “inactive”.

With `C[C@@H]1CN([C@@H](C)CO)C(=O)Cc2cc(NC(=O)C3CCCCC3)ccc2O[C@H]1CN(C)Cc1ccc(Oc2ccccc2)cc1` as the compound, how does the outcome read?
Its outcome is “inactive”.

With `CCCCNc1ncnc2c1cnn2Cc1ccc(Cl)cc1` as the compound, how does the outcome read?
Its outcome is “inactive”.

For `O=C(CCn1c(SCC(=O)NCc2ccco2)nc2ccccc2c1=O)NCCc1ccccc1`, which outcome is on record?
The outcome was “inactive”.

For `COCCCn1c(SCC(=O)NCc2ccco2)nc2sc3c(c2c1=O)CCC3`, which outcome is on record?
The outcome was “inactive”.

Which outcome does the source give for `COc1ccc(OCC(=O)Nc2nnc(S(=O)(=O)N3CCCCCC3)s2)cc1` here?
The outcome was “inactive”.

Which outcome does the source give for `Cc1cnc(C(=O)Nc2nccs2)cn1` here?
Its outcome is “inactive”.

With `CCN(CC)S(=O)(=O)c1cccc(-c2nnc(SCC(=O)NCCC3=CCCCC3)n2N)c1` as the compound, how does the outcome read?
Its outcome is “inactive”.

Which outcome does the source give for `CCN(C(C)=O)c1cccc2ccccc12` here?
The outcome was “inactive”.

With `CC1CCN(S(=O)(=O)c2ccc(NC(=O)c3ccco3)cc2)CC1` as the compound, how does the outcome read?
Its outcome is “inactive”.

Which outcome does the source give for `CC1CCCN(S(=O)(=O)c2ccc(NC(=O)C3CCN(C(=O)c4ccco4)CC3)cc2)C1` (centres undefined) here?
The outcome was “inactive”.

For `CCC(C)NS(=O)(=O)c1ccc(NC(=O)C2CCN(C(=O)c3ccco3)CC2)cc1` (centres undefined), which outcome is on record?
The outcome was “inactive”.

For `CCC1CCCCN1S(=O)(=O)c1ccc(NC(=O)C2CCN(C(=O)c3ccco3)CC2)cc1` (centres undefined), which outcome is on record?
Its outcome is “inactive”.

With `C[C@@H]1CCCCO[C@@H](CN(C)C(=O)Nc2cccc3ccccc23)[C@H](C)CN([C@H](C)CO)C(=O)c2cc(NC(=O)c3ccncc3)ccc2O1` as the compound, how does the outcome read?
The outcome was “inactive”.

Which outcome does the source give for `C[C@H]1CN([C@@H](C)CO)S(=O)(=O)c2ccc(-c3ccc(C(=O)N(C)C)cc3)cc2O[C@@H]1CN(C)C(=O)Cc1ccccn1` here?
Its outcome is “inactive”.

Which outcome does the source give for `CCOc1ncnc2c1[nH]c1ccccc12` here?
The outcome was “inactive”.

For `COc1ccc(CN(C)C[C@@H]2Oc3ccc(NC(=O)CCC(F)(F)F)cc3CC(=O)N([C@H](C)CO)C[C@H]2C)cc1`, which outcome is on record?
The outcome was “inactive”.

Which outcome does the source give for `COc1ccc(S(=O)(=O)Nc2ccc3c(c2)C(=O)N([C@H](C)CO)C[C@H](C)[C@@H](CN(C)S(=O)(=O)c2ccc(F)cc2)OCCCC[C@@H](C)O3)cc1` here?
The outcome was “inactive”.

Which outcome does the source give for `O=C(O)CCC(=O)OCC1CCCCC1` here?
The outcome was “inactive”.

For `CC(C)NC(=O)Cn1c(=O)n(CC(=O)N2CCCCC2)c(=O)c2sccc21`, which outcome is on record?
The outcome was “inactive”.

Which outcome does the source give for `C[C@H]1CN([C@@H](C)CO)C(=O)c2cc(C#CC3CC3)cnc2O[C@@H]1CN(C)S(C)(=O)=O` here?
The outcome was “inactive”.

For `C[C@@H]1CN([C@H](C)CO)C(=O)c2cc(NS(C)(=O)=O)ccc2O[C@@H](C)CCCCO[C@@H]1CN(C)S(=O)(=O)c1ccc(Cl)cc1`, which outcome is on record?
The outcome was “inactive”.

With `O=c1c2c([nH]c3ccc(Br)cc13)CCCC2` as the compound, how does the outcome read?
Its outcome is “inactive”.

For `O=C(CCn1cccc1)NC1CCCc2ccccc21` (centres undefined), which outcome is on record?
Its outcome is “inactive”.

With `Cc1ccc(CN(C(=O)c2ccco2)C(C(=O)NC2CCCC2)c2ccc(N3CCOCC3)cc2)cc1` (centres undefined) as the compound, how does the outcome read?
The outcome was “inactive”.

With `COc1ccc(NC(=O)Nc2ccc3c(c2)C(=O)N([C@H](C)CO)C[C@H](C)[C@@H](CN(C)Cc2ccc(C(F)(F)F)cc2)OCCCC[C@H](C)O3)cc1` as the compound, how does the outcome read?
Its outcome is “inactive”.

With `Cc1ccc(S(=O)(=O)N(C)C[C@@H]2Oc3c(NC(=O)Nc4ccccc4)cccc3C(=O)N([C@H](C)CO)C[C@H]2C)cc1` as the compound, how does the outcome read?
The outcome was “inactive”.

With `Cc1ccc(S(=O)(=O)N(C)C[C@@H]2Oc3c(NC(=O)Nc4ccccc4)cccc3C(=O)N([C@H](C)CO)C[C@@H]2C)cc1` as the compound, how does the outcome read?
Its outcome is “inactive”.

With `Cc1ccc(S(=O)(=O)N(C)C[C@@H]2Oc3c(NC(=O)Nc4ccccc4)cccc3C(=O)N([C@@H](C)CO)C[C@@H]2C)cc1` as the compound, how does the outcome read?
Its outcome is “inactive”.

With `C[C@@H]1CN([C@H](C)CO)C(=O)c2cccc(NC(=O)Nc3ccccc3)c2O[C@@H]1CN(C)S(=O)(=O)c1ccccc1` as the compound, how does the outcome read?
Its outcome is “inactive”.

For `c1cnc2ccc(C(c3nnnn3C3CCCC3)N3CCN(c4nc5ccccc5s4)CC3)cc2c1` (centres undefined), which outcome is on record?
Its outcome is “inactive”.

For `CC(C)NC(=O)CN1C(=O)NC(CCc2ccccc2)C1=O` (centres undefined), which outcome is on record?
Its outcome is “inactive”.

For `CCCn1c2c(c(O)c(C(=O)NC)c1=O)CCCC2`, which outcome is on record?
The outcome was “inactive”.

For `C[C@H]1CN([C@@H](C)CO)S(=O)(=O)c2ccc(C#CC3CCCCC3)cc2O[C@H]1CN(C)C(=O)Cc1ccncc1`, which outcome is on record?
The outcome was “inactive”.

Which outcome does the source give for `COc1ccc(S(=O)(=O)N2CCOCC2)cc1NC(=O)CSc1ncccn1` here?
The outcome was “inactive”.

For `Cc1c(N=Cc2c(O)n(Cc3ccco3)c(=O)c3ccccc23)c(=O)n(-c2ccccc2)n1C`, which outcome is on record?
The outcome was “inactive”.

Which outcome does the source give for `CCOC(=O)C1CCN(S(=O)(=O)c2nc3nc(C)cc(C)n3n2)CC1` here?
Its outcome is “inactive”.

With `O=C(NNC(=O)c1ccncc1)Nc1ccc(N=Nc2ccccc2)cc1` as the compound, how does the outcome read?
Its outcome is “inactive”.

For `COc1ccc(C#Cc2ccc([C@H]3[C@H]4CN(C(=O)c5ccncc5)CCCCN4[C@H]3CO)cc2)cc1`, which outcome is on record?
Its outcome is “inactive”.

Which outcome does the source give for `C[C@@H]1CN([C@@H](C)CO)C(=O)c2cc(NS(=O)(=O)c3cccs3)ccc2O[C@@H]1CN(C)Cc1ccc2c(c1)OCO2` here?
Its outcome is “inactive”.

Which outcome does the source give for `C[C@H]1CN([C@@H](C)CO)C(=O)c2cccc(NS(=O)(=O)c3cccs3)c2O[C@@H]1CN(C)C(=O)Nc1ccc(C(F)(F)F)cc1` here?
Its outcome is “inactive”.

For `Cc1cccc(OCC(=O)Nc2cc(C)ccc2O)c1`, which outcome is on record?
The outcome was “inactive”.

Which outcome does the source give for `COc1ccccc1-c1noc(-c2ccncc2)n1` here?
Its outcome is “inactive”.

Which outcome does the source give for `Cc1ccc(-c2noc(-c3cccs3)n2)cc1` here?
The outcome was “inactive”.

With `Cc1ccc(C(=O)OCC(=O)Nc2ccc3c(c2)OCO3)cc1S(=O)(=O)N1CCOCC1` as the compound, how does the outcome read?
Its outcome is “inactive”.

With `CCOC(=O)C(C)n1nc(/C=C/c2ccccc2)ccc1=O` (centres undefined) as the compound, how does the outcome read?
Its outcome is “inactive”.

For `C[C@@H]1CN([C@@H](C)CO)C(=O)Cc2cc(NC(=O)Cc3cn(C)c4ccccc34)ccc2O[C@H]1CN(C)Cc1ccc(Oc2ccccc2)cc1`, which outcome is on record?
The outcome was “inactive”.

For `O=C(Nc1nc2c(s1)CCCC2)c1ccc(Br)o1`, which outcome is on record?
Its outcome is “inactive”.

For `C[C@H](CO)N1C[C@H](C)[C@@H](CN(C)S(=O)(=O)c2cn(C)cn2)Oc2ccc(NC(=O)Nc3ccc(C(F)(F)F)cc3)cc2C1=O`, which outcome is on record?
The outcome was “inactive”.

For `C[C@H](CO)N1C[C@H](C)[C@@H](CN(C)S(=O)(=O)c2ccc(Cl)cc2)Oc2c(NC(=O)Nc3ccc(C(F)(F)F)cc3)cccc2C1=O`, which outcome is on record?
The outcome was “inactive”.

Which outcome does the source give for `C[C@H](N)c1nnc(SCC(=O)c2ccc(Cl)cc2)o1` here?
Its outcome is “inactive”.

For `CC(C)CC#Cc1cnc2c(c1)C(=O)N([C@@H](C)CO)C[C@@H](C)[C@H](CN(C)S(=O)(=O)c1cccs1)O2`, which outcome is on record?
The outcome was “inactive”.

With `CCn1c(CSc2nc(C)cc(C)n2)nnc1SCC(=O)Nc1nc(-c2ccccc2)cs1` as the compound, how does the outcome read?
The outcome was “inactive”.

With `COc1ccc(S(=O)(=O)Nc2cccc3c2O[C@H](CN(C)S(=O)(=O)c2ccc(Cl)cc2)[C@H](C)CN([C@@H](C)CO)C3=O)cc1` as the compound, how does the outcome read?
The outcome was “inactive”.

For `CCOc1ccccc1C(=O)n1nc(C)cc1C`, which outcome is on record?
The outcome was “inactive”.

Which outcome does the source give for `CCOC(=O)Cn1c(=O)c2c(nc3n2CCN3Cc2ccccc2)n(C)c1=O` here?
The outcome was “inactive”.

With `CCCCOC(=O)Cn1c(=O)c2c(nc3n2CCCCN3c2ccc(C)cc2)n(C)c1=O` as the compound, how does the outcome read?
Its outcome is “inactive”.

For `O=C1c2ccccc2C(=O)N1CCC1=CCCCC1`, which outcome is on record?
The outcome was “inactive”.

With `C[C@@H]1CN([C@H](C)CO)C(=O)c2cccc(NS(=O)(=O)c3cccs3)c2O[C@@H]1CN(C)S(=O)(=O)c1cccs1` as the compound, how does the outcome read?
Its outcome is “inactive”.
